TGFb SMAD3 inh: inhibitors of TGF-b signaling; HepG2 CAGA-GFP TGF-b/SMAD3 reporter, GFP fluorescence, 18 h; TGF-beta stimulated, 500 pg/mL final; Potency, µM (series often up to 46.1 µM), actives largely listed as inhibitors; 1.2% of 410,000 active; AID 588855; further: nearly all actives have a fitted effect of over 65% in size
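HEPG2 CAGA-GFP, 1000 cells/well; 2 h settle, 37 C; cpd via pin tool; TGF-b 500 pg/mL final; 18 h, 37 C; GFP imaging ex488/em500-530; %Activity normalised to -TGF-b and +DMSO controls; CRC fit, curve class.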
HepG2 tox: HepG2 cytotoxicity, counter-screen for TGF-b inhibitors; HepG2 CAGA-GFP viability, ATP luminescence, 18 h; Potency, µM (titrated, usually from 46.1 µM), usual class: cytotoxic; 0.76% of 410,000 active; AID 588856
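HepG2 CAGA-GFP cells (1000/well, DMEM with 1% FBS) received compound, then TGF-beta at 500 pg/mL final, and were incubated 18 hours at 37 degrees C. Viability was read by CellTiter-Glo luminescence. Media-only wells were set as complete cell-killing and DMSO as no toxicity.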
ATXN2 expr inh: inhibitors of ATXN2 expression; HEK-293 ATXN2-luciferase reporter, luminescence, 24 h; Potency, µM (series often up to 57 µM), actives largely listed as inhibitors; 0.72% of 360,000 active; AID 1745845; further: nearly all actives have a fitted effect of over 55% in size
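qHTS (up to 57 uM final) was run with 24 h compound exposure of reporter cells at 37 °C. Each well was multiplexed: SteadyGlo luminescence measured ATXN2-luciferase expression after a fluorogenic Gly-Phe-AFC viability readout (25 uM final).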
HT1080 IDH1KD tx: HT-1080 IDH1 knockdown cell toxicity (counter line). Potency, µM (series often up to 46.1 µM), most hits filed as cytotoxic. 2% of 360,000 active. HT-1080 IDH1 knockdown viability, ATP luminescence, 48 h
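CellTiter-Glo luminescence after 48 h compound exposure at 37 degrees C of IDH1-knockdown HT-1080 cells in 5% FBS RPMI. %Activity scaled between DMSO wells and cell-free media wells, with curves fitted and assigned curve classes.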
HT1080NT lethal: kills 2HG-producing HT-1080-NT fibrosarcoma cells; AID 686970; Potency, µM (doses to about 46.1 µM), hits mostly cytotoxic; 1.6% of 360,000 active; HT-1080-NT fibrosarcoma viability, CellTiter-Glo ATP luminescence, 48 h;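 further: NT is the 2HG producing partner of a matched IDH1 knockdown line; nearly all actives have a fitted effect of over 55% in size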
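750 cells/well, RPMI + 5% FBS; 2 h settle, compound pin-transfer, 48 h at 37 degrees C. CellTiter-Glo 10 min RT, luminescence. Normalized to DMSO and media-only wells.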
ATXN viability: viability counter-screen for ATXN expression inhibitors; Potency, µM (series often up to 56.7 µM), usual class: cytotoxic; S2 cells (HEK-293 line with an ATXN2-luciferase reporter) viability, CellTiter-Fluor protease fluorescence, 24 h; AID 651635; 0.49% of 400,000 active; further: nearly all actives have a fitted effect of over 40% in size
Hits are given with their value; 0 = inactive; ? = inconclusive; - = not tested or not shown; ! = not active in a repeat; [ ] = dose if it differs, or a comment. Shown are actives, neighbours in structure and some others; about 3.9% of the full set was active somewhere. The call rests on the fitted dose curve; in most records, active means well fitted curve in the direction sought with a large enough effect; inconclusive means small, poorly fitted or top-dose-only effect, or another doubt; inactive means no such curve, though single readings can be large; an effect the other way counts as inactive or inconclusive.

SMILES | TGFb SMAD3 inh | HepG2 tox | ATXN2 expr inh | HT1080 IDH1KD tx | HT1080NT lethal | ATXN viability
CCCNC(=O)C1(C)CCCN(CCOc2ccccc2)C1 (stereo not given) | 0 | 0 | 0 | 0 | 0 | 0
O=c1cc(N2CCN(Cc3ccccc3)CC2)[nH]c(=O)n1Cc1ccc(F)cc1 | 0 | 0 | 0 | 0 | 0[9.24 µM] | 0
Cn1nnnc1Sc1ncnc2scc(-c3ccc(Br)cc3)c12 | ? | 16µM | 16µM | - | - | 13µM
Nc1cccc(Nc2nc(OC(C(F)(F)F)C(F)(F)F)nc(OC(C(F)(F)F)C(F)(F)F)n2)c1 | ? | 11µM | 0 | ? | ? | 0
Cc1ccc(C(=O)C[n+]2cccc3cccc(O)c32)cc1 | 0 | 0 | - | - | - | -
O=C(CCCc1ccccc1)NC1CC(=O)N(c2ccc(Cl)cc2)C1 (stereo not given) | ? | 0 | - | - | - | -
Cc1nc2c(OCc3cccc(Cl)c3)cccn2c1N(C)Cc1cccs1 | ? | 11.2µM | ? | ? | ? | ?
O=C(O)CCS(=O)(=O)c1nc(-c2cccs2)cc(C(F)(F)F)n1 | ? | 0 | 0 | ? | ? | 0
CCCCOc1ccc(OC(=O)c2sc3ncn(Cc4cccc(F)c4)c(=O)c3c2C)cc1 | 0 | 0 | 0 | - | - | 0
Cc1ccc(/C=N/NC(=O)c2ccc3ccccc3c2)s1 | 0 | 0 | 0 | 2.31µM | ? | 0
Cc1ccccc1-n1c(C)n[nH]c1=S | 0 | 0 | 0 | ? | 13µM | 0
Cc1ccc(C(=O)Nc2ccc(CC(=O)O)cc2)o1 | 0 | 0 | 0 | 0 | 0 | 0
Cc1c(C)c2c(C)nn(-c3ccccc3)c2[nH]c1=O | 0 | 0 | 0 | 0 | 0 | 0
CCN(CC)C(=O)[C@H]1C[C@H](CC(=O)NCCCN(C)C)C(=O)N2CCc3c([nH]c4cc(-c5ccco5)ccc34)[C@]12C | 0 | 0 | 0 | 0 | 0 | 0
CN(C)CCOc1cc(-c2cn[nH]c2)ccc1NC(=O)C1COc2ccccc2O1 (stereo not given) | - | - | 0 | - | - | -
CC(C)(C)c1ccc(C(=O)Nc2ccc(CC(=O)O)cc2)o1 | 0 | 0 | 0.4µM | 0 | 0 | 0
O=C1CCC[C@@H]2C[C@@]3(C[C@@H]4CCN1[C@H]24)Nc1cc(Cl)ccc1NC3=NC1CCCCC1 | ? | 0 | 0 | 0 | 0 | 0
O=S(=O)(Nc1ccc(C(O)(C(F)(F)F)C(F)(F)F)cc1)c1ccc(Cl)c2nonc12 | ? | 20µM | 17.8µM | 14.6µM | 20.6µM | -
C=CCC[C@H](Cc1ccc(F)cc1)C(=O)OC[C@H](Cc1c[nH]c2ccccc12)NC(=O)[C@@H](CC=C)CC(=O)N[C@H](CO)Cc1ccccc1 | 13µM | 0 | 0 | 18µM | 21µM | ?
Cc1cccc2c1-c1sc(C(=O)NCCc3ccc(Cl)cc3)cc1CO2 | 0 | 0 | ? | - | - | 0
CC/C(=C(/CC)c1ccc(O)cc1)c1ccc(O)cc1 | ? | 0 | ? | 15µM | ? | ?
Cc1[nH]cnc1C[C@H]1CCc2c(C)c3ccccc3n2C1=O | - | - | - | - | - | 0
CCCCN(CC)C(=O)CSc1nc2n[nH]c(C)c2c(=N)n1-c1cccc(Cl)c1 | ? | 0 | - | - | - | -
COc1ccccc1NC(=O)N1CCC(c2nc3cc(C)c(C)cc3[nH]2)CC1 | ? | 0 | 0 | 5.8µM | 5.8µM | 0
Cc1ccc(S(=O)(=O)N2CCCCC2CCNC(=O)C(=O)NCCc2ccco2)cc1 (stereo not given) | 0 | 0 | 0 | 18µM | 10µM | 0
CCN(CC)CCNc1ncnc2c1sc1nc(N3CCCC3)c3c(c12)CC(C)(C)OC3 | ? | 0 | 0 | 18µM | 16µM | 0
Oc1c(N=NC(=S)Nc2ccccc2F)c2ccccc2n1Cc1ccccc1Cl | 0 | 0 | 0 | 0 | 13µM | ?
c1ccc(C2NCCNC2c2ccccc2)cc1 (stereo not given) | 0 | 0 | 0 | 0 | 0 | 0

Assay outcomes from PubChem.
